Assay results published in ChEMBL document CHEMBL1961873, “Compounds: GSK PKIS; Assays: Nanosyn kinase panel” (2012).

Key:
[1] = molecular target: Rho-associated protein kinase 1 (Homo sapiens) (UniProt Q13464); settings: at 1 µM;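 note: reported values are mean percent inhibition of ROCK1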
[2] = molecular target: Rho-associated protein kinase 2 (Homo sapiens) (UniProt O75116); settings: at 0.1 µM
[3] = molecular target: Rho-associated protein kinase 2 (Homo sapiens) (UniProt O75116); settings: at 1 µM
[4] = molecular target: Ribosomal protein S6 kinase alpha-1 (Homo sapiens) (UniProt Q15418); settings: at 0.1 µM
Chain of Ribosomal protein S6 kinase alpha-1 (Homo sapiens) (Q15418 whole entry): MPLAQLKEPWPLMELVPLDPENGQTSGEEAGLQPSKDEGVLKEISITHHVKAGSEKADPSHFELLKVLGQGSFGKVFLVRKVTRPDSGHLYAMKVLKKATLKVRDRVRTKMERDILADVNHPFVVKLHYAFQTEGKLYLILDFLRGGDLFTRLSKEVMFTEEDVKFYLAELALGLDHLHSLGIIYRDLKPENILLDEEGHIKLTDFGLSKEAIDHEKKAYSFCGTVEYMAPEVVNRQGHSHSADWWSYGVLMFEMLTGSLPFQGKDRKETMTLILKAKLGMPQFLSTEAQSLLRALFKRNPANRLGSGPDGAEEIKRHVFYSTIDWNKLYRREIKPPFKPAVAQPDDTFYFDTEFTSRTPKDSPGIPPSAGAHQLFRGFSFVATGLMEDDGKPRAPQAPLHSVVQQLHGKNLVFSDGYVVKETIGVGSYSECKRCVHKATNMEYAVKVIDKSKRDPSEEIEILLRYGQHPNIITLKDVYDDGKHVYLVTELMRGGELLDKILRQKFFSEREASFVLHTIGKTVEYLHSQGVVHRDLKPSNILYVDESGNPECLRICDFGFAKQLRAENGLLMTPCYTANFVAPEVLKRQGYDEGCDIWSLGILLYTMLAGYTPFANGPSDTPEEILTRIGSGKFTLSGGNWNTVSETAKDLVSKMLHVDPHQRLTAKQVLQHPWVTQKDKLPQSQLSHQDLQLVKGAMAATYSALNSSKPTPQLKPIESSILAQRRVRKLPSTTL

[5] = molecular target: Ribosomal protein S6 kinase alpha-1 (Homo sapiens) (UniProt Q15418); settings: at 1 µM
[6] = molecular target: Ribosomal protein S6 kinase alpha-3 (Homo sapiens) (UniProt P51812); settings: at 0.1 µM
[7] = molecular target: Ribosomal protein S6 kinase alpha-3 (Homo sapiens) (UniProt P51812); settings: at 1 µM
[8] = molecular target: Ribosomal protein S6 kinase alpha-2 (Homo sapiens) (UniProt Q15349); settings: at 0.1 µM
Chain of Ribosomal protein S6 kinase alpha-2 (Homo sapiens) (Q15349 whole entry): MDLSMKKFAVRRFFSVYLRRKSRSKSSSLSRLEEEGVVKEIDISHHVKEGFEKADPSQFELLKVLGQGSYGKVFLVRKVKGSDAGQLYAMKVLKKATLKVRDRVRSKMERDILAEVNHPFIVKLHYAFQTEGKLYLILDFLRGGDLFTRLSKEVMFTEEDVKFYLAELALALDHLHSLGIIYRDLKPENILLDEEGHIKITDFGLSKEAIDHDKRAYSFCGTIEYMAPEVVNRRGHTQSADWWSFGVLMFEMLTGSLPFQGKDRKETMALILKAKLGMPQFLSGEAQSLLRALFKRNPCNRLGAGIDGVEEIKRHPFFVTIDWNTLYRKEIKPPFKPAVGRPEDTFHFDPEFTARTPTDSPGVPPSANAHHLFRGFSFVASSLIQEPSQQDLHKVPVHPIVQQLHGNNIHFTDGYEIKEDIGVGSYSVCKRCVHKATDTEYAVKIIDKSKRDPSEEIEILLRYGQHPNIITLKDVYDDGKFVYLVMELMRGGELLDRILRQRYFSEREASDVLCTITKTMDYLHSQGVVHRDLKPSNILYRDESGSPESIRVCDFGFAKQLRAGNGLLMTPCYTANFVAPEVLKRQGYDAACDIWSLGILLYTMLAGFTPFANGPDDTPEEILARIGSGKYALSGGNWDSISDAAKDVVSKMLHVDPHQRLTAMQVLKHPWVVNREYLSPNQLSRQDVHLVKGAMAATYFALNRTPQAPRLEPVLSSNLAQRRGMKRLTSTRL

[9] = molecular target: Ribosomal protein S6 kinase alpha-2 (Homo sapiens) (UniProt Q15349); settings: at 1 µM
[10] = molecular target: Ribosomal protein S6 kinase alpha-6 (Homo sapiens) (UniProt Q9UK32); settings: at 0.1 µM
Chain of Ribosomal protein S6 kinase alpha-6 (Homo sapiens) (Q9UK32 whole entry): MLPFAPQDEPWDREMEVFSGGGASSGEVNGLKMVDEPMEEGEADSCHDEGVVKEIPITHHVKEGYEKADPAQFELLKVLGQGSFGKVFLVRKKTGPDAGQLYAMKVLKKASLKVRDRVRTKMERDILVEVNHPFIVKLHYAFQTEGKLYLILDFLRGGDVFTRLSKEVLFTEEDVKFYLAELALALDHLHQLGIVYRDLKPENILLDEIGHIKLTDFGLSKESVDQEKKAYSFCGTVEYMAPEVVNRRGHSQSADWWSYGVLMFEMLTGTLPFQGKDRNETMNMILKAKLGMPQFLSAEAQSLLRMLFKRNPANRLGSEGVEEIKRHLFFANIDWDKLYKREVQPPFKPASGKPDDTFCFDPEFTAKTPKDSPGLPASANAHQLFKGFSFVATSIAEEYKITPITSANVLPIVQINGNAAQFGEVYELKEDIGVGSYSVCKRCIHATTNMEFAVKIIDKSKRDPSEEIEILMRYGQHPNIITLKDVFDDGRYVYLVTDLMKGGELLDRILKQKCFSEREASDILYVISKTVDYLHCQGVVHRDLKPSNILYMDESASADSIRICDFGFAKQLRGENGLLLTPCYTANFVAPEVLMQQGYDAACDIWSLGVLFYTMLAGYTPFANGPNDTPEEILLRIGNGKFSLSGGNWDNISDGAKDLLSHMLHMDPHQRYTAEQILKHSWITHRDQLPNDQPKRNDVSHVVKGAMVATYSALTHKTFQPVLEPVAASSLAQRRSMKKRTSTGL

[11] = molecular target: Ribosomal protein S6 kinase alpha-6 (Homo sapiens) (UniProt Q9UK32); settings: at 1 µM
[12] = molecular target: T1, Serine/threonine-protein kinase Sgk1 (Homo sapiens) (UniProt O00141); settings: at 0.1 µM
T1 sequence (whole entry): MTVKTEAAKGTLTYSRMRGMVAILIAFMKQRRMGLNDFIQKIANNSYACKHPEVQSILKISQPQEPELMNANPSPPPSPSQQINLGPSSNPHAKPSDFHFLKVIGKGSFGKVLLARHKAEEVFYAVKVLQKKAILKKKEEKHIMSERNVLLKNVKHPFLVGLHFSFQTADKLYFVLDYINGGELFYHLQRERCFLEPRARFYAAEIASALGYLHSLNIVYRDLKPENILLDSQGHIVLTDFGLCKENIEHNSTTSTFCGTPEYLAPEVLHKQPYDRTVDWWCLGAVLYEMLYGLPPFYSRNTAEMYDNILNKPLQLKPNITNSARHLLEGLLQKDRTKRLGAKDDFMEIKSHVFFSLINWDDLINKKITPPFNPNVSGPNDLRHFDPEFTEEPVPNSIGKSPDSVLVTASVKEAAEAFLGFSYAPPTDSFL

[13] = molecular target: T1, Serine/threonine-protein kinase Sgk1 (Homo sapiens); settings: at 1 µM
[14] = molecular target: T2, Serine/threonine-protein kinase Sgk2 (Homo sapiens) (UniProt Q9HBY8); settings: at 0.1 µM
T2 sequence (whole entry): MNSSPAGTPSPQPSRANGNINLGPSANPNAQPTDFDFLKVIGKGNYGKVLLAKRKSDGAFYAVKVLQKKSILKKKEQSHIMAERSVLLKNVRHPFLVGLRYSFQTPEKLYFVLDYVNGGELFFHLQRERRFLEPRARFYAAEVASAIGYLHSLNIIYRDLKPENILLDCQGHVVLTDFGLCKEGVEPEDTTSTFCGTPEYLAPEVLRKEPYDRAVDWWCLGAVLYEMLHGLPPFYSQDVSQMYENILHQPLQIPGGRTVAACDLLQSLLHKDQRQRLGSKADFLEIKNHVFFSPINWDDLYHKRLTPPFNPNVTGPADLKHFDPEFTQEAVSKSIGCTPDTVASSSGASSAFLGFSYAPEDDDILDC

[15] = molecular target: T2, Serine/threonine-protein kinase Sgk2 (Homo sapiens); settings: at 1 µM
[16] = molecular target: T3, Serine/threonine-protein kinase Sgk3 (Homo sapiens) (UniProt Q96BR1); settings: at 0.1 µM
T3 sequence (whole entry): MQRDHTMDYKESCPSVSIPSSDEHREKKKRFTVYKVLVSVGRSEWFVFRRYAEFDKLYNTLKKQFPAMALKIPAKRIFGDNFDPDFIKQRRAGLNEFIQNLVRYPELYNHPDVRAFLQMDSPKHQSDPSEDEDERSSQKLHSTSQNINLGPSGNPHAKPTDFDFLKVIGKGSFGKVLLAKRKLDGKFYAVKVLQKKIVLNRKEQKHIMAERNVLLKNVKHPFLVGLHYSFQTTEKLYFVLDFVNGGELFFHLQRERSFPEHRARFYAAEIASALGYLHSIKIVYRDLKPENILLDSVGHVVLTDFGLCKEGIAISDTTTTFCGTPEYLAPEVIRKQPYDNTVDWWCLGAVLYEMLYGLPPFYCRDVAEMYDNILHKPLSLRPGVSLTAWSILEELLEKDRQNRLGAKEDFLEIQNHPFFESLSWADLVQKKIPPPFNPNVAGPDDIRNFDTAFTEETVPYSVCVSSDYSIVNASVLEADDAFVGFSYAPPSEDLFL

[17] = molecular target: T3, Serine/threonine-protein kinase Sgk3 (Homo sapiens); settings: at 1 µM
[18] = molecular target: 5'-AMP-activated protein kinase catalytic subunit alpha-1 (Homo sapiens) (UniProt Q13131); settings: at 0.1 µM
Chain of 5'-AMP-activated protein kinase catalytic subunit alpha-1 (Homo sapiens) (Q13131 whole entry, looked up): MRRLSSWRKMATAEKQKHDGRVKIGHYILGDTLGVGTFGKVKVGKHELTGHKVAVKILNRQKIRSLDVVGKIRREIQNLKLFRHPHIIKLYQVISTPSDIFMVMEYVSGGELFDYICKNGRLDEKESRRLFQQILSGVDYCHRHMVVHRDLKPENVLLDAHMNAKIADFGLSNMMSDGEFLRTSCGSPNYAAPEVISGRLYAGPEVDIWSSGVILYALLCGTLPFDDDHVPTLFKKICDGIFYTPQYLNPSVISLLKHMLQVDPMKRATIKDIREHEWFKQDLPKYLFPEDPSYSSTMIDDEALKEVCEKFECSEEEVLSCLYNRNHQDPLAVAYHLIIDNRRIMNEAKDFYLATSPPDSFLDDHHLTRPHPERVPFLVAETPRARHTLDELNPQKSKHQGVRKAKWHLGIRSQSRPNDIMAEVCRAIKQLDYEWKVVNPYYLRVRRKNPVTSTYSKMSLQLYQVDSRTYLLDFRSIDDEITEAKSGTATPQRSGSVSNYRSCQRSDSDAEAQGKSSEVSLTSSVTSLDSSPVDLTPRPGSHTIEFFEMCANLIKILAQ

[19] = molecular target: 5'-AMP-activated protein kinase catalytic subunit alpha-1 (Homo sapiens) (UniProt Q13131); settings: at 1 µM
[20] = molecular target: 5'-AMP-activated protein kinase catalytic subunit alpha-2 (Homo sapiens) (UniProt P54646); settings: at 0.1 µM;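 note: mean inhibition measured on the AMPK complex of alpha2, beta1 and gamma1 subunits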
Chain of 5'-AMP-activated protein kinase catalytic subunit alpha-2 (Homo sapiens) (P54646 whole entry, looked up): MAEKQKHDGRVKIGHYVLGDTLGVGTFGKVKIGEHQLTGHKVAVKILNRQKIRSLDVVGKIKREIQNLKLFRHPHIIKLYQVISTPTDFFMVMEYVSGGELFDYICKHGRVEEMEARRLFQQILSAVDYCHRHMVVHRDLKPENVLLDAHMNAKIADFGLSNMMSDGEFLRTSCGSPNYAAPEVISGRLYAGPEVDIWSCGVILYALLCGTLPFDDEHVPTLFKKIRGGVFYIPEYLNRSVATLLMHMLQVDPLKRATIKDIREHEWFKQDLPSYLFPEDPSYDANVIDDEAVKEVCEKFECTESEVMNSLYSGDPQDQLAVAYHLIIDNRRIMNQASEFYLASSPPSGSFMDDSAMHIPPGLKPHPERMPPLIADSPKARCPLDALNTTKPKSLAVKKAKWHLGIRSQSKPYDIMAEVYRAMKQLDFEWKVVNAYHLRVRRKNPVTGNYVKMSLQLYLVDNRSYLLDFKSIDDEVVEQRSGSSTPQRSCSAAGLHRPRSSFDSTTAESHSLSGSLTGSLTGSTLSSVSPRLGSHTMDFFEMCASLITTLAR

Chain of Rho-associated protein kinase 1 (Homo sapiens) (Q13464 2-1354 limits assumed): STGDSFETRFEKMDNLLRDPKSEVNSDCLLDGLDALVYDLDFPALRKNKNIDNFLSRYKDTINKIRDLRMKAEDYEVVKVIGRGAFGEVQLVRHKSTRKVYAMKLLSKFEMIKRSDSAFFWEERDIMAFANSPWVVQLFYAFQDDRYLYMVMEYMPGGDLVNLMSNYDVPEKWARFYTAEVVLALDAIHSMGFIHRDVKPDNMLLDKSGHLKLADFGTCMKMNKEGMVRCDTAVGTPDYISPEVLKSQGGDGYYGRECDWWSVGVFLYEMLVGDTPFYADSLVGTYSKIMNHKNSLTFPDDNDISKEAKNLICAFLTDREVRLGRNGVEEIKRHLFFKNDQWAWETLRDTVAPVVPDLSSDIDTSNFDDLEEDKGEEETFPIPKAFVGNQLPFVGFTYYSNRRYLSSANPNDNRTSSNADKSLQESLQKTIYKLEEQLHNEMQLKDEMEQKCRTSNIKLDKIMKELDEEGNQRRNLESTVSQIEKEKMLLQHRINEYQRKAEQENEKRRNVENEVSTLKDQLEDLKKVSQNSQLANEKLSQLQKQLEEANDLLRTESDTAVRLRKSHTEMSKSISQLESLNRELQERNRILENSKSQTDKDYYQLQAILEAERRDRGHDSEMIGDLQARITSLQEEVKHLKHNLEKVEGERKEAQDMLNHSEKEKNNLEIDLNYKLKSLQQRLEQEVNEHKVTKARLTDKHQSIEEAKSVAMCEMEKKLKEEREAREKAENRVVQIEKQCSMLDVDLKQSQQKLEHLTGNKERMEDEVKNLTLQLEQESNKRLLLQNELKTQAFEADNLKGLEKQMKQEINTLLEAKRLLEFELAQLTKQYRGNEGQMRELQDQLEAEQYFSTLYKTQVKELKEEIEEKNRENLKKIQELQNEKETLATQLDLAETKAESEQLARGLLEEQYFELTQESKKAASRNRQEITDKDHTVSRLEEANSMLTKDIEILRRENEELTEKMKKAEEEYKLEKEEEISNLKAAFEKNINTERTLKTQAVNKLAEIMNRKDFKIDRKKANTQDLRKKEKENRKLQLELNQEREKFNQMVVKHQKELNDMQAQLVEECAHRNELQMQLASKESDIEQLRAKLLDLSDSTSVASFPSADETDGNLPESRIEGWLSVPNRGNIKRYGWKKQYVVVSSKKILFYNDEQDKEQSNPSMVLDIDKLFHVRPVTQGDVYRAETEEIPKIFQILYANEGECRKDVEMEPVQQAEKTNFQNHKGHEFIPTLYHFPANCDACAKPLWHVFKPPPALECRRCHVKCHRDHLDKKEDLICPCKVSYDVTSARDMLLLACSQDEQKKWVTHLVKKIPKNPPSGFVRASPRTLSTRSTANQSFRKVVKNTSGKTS

CN(c1ccc(NC(=O)Nc2ccc(OC(F)(F)F)cc2)cc1)c1ccnc(Nc2cccc(S(N)(=O)=O)c2)n1
inhibition [1]: 1.61% | inhibition [2]: -0.23% | inhibition [3]: 3.48% | inhibition [4]: 0.06% | inhibition [5]: 0.25% | inhibition [6]: -0.29% | inhibition [7]: -0.29% | inhibition [8]: 1.62% | inhibition [9]: 2.2% | inhibition [10]: -0.26% | inhibition [11]: -0.89% | inhibition [12]: 2.63% | inhibition [13]: 1.43% | inhibition [14]: 3.27% | inhibition [15]: 4.82% | inhibition [16]: 7.71% | inhibition [17]: 2.44% | inhibition [18]: 0.3% | inhibition [19]: 1.3% | inhibition [20]: -1.16%

Cc1ccc2c(-c3ccnc(Nc4cccc(C(F)(F)F)c4)n3)c(-c3ccccc3)nn2n1
inhibition [1]: 3.58% | inhibition [2]: 3.31% | inhibition [3]: 3.33% | inhibition [4]: 0.52% | inhibition [5]: 2.33% | inhibition [6]: -0.67% | inhibition [7]: 0.59% | inhibition [8]: 3.58% | inhibition [9]: 3.98% | inhibition [10]: 0.82% | inhibition [11]: 2.56% | inhibition [12]: 2.23% | inhibition [13]: 3.64% | inhibition [14]: 5.64% | inhibition [15]: -0.25% | inhibition [16]: 3.07% | inhibition [17]: 4.11% | inhibition [18]: 0.65% | inhibition [19]: 2.66% | inhibition [20]: 5.96%

Oc1cccc(-c2nc(-c3ccccc3)[nH]c2-c2ccncc2)c1
inhibition [1]: 1.51% | inhibition [2]: 3.56% | inhibition [3]: 6.34% | inhibition [4]: 2.58% | inhibition [5]: 3.62% | inhibition [6]: 1.36% | inhibition [7]: 2.76% | inhibition [8]: 1.27% | inhibition [9]: 3.22% | inhibition [10]: 2.27% | inhibition [11]: 2.67% | inhibition [12]: 0.98% | inhibition [13]: 4.8% | inhibition [14]: 1.32% | inhibition [15]: 4.97% | inhibition [16]: 3.71% | inhibition [17]: 1.35% | inhibition [18]: 2.62% | inhibition [19]: 3.13% | inhibition [20]: 3.23%

[O-][S+]1CCN(Cc2ccc(-c3ccc4ncnc(Nc5ccc(OCc6ccccc6)c(Cl)c5)c4c3)o2)CC1
inhibition [1]: 1.73% | inhibition [2]: 0.05% | inhibition [3]: 0.91% | inhibition [4]: -1.27% | inhibition [5]: 0.75% | inhibition [6]: -1.03% | inhibition [7]: 0.82% | inhibition [8]: -1.2% | inhibition [9]: 0.54% | inhibition [10]: -1.76% | inhibition [11]: -0.67% | inhibition [12]: 2.48% | inhibition [13]: 1.69% | inhibition [14]: -2.36% | inhibition [15]: 1.12% | inhibition [16]: 0.45% | inhibition [17]: 1.38% | inhibition [18]: 0.09% | inhibition [19]: 1.19% | inhibition [20]: 2.56%

COC(=O)c1cncc(/C=C/c2c(C)cc(O)cc2C)c1
inhibition [1]: 1.27% | inhibition [2]: 3.8% | inhibition [3]: 5.21% | inhibition [4]: 2.26% | inhibition [5]: 4.95% | inhibition [6]: 1.3% | inhibition [7]: 2.62% | inhibition [8]: 2.03% | inhibition [9]: 2.47% | inhibition [10]: 1.66% | inhibition [11]: 6.87% | inhibition [12]: 3.1% | inhibition [13]: 4.65% | inhibition [14]: 3.28% | inhibition [15]: 2.28% | inhibition [16]: 2.89% | inhibition [17]: 4.83% | inhibition [18]: 2.38% | inhibition [19]: 5.18% | inhibition [20]: 0.21%

ON=C1CCc2cc(-c3nc(C4CCNCC4)[nH]c3-c3ccncc3)ccc21
inhibition [1]: 0.82% | inhibition [2]: -1.08% | inhibition [3]: -0.29% | inhibition [4]: -1.46% | inhibition [5]: -1.99% | inhibition [6]: -1% | inhibition [7]: -0.39% | inhibition [8]: 0.31% | inhibition [9]: 1.01% | inhibition [10]: 0.13% | inhibition [11]: -0.49% | inhibition [12]: 0.64% | inhibition [13]: 0.87% | inhibition [14]: -0.56% | inhibition [15]: -1.29% | inhibition [16]: -1.46% | inhibition [17]: -0.07% | inhibition [18]: -0.26% | inhibition [19]: -1.59% | inhibition [20]: -1.32%

Cc1ccc2c(-c3ccnc(Nc4ccc5c(c4)OCCO5)n3)c(-c3ccc(C(F)(F)F)cc3)nn2n1
inhibition [1]: 1.22% | inhibition [2]: 0.44% | inhibition [3]: 1.89% | inhibition [4]: 0.91% | inhibition [5]: 0.79% | inhibition [6]: 1.19% | inhibition [7]: 1.86% | inhibition [8]: 1.06% | inhibition [9]: 1.53% | inhibition [10]: -0.18% | inhibition [11]: 0.44% | inhibition [12]: 0.85% | inhibition [13]: 1.65% | inhibition [14]: -0.62% | inhibition [15]: -1.7% | inhibition [16]: 0.16% | inhibition [17]: -1.14% | inhibition [18]: 0.51% | inhibition [19]: 3.23% | inhibition [20]: 0.13%

c1ccc(Cc2nc3ccc(Nc4ncnc5ccccc45)cc3[nH]2)cc1
inhibition [1]: 1.95% | inhibition [2]: 2.34% | inhibition [3]: 4.82% | inhibition [4]: 2.52% | inhibition [5]: 4.1% | inhibition [6]: 0.88% | inhibition [7]: 2.69% | inhibition [8]: 1.07% | inhibition [9]: 3.24% | inhibition [10]: 0.96% | inhibition [11]: 0.98% | inhibition [12]: 1.05% | inhibition [13]: 6.43% | inhibition [14]: 1.59% | inhibition [15]: 5.44% | inhibition [16]: 2.24% | inhibition [17]: 3.66% | inhibition [18]: 3.03% | inhibition [19]: 4.08% | inhibition [20]: -0.36%

COc1ccc(-c2nn3ncccc3c2-c2ccnc(Nc3cccc(C(F)(F)F)c3)n2)cc1
inhibition [1]: 0.6% | inhibition [2]: 2.74% | inhibition [3]: 1.41% | inhibition [4]: 1.07% | inhibition [5]: 2.11% | inhibition [6]: 1.27% | inhibition [7]: 1.97% | inhibition [8]: 1.64% | inhibition [9]: 2.11% | inhibition [10]: 0.81% | inhibition [11]: 0.26% | inhibition [12]: 1.37% | inhibition [13]: 2.02% | inhibition [14]: 1.57% | inhibition [15]: 4.94% | inhibition [16]: 3.1% | inhibition [17]: 3.41% | inhibition [18]: 2.78% | inhibition [19]: 3.84% | inhibition [20]: 1.06%

O=S(=O)(CCOCc1ccc(-c2ccc3ncnc(Nc4ccc(OCc5cccc(F)c5)c(Cl)c4)c3c2)o1)c1ccccc1
inhibition [1]: 3.68% | inhibition [2]: 1.09% | inhibition [3]: 6.38% | inhibition [4]: -1.65% | inhibition [5]: 1.43% | inhibition [6]: -0.82% | inhibition [7]: 1.23% | inhibition [8]: -0.87% | inhibition [9]: 1.09% | inhibition [10]: -1.59% | inhibition [11]: -0.62% | inhibition [12]: 1.34% | inhibition [13]: 2.27% | inhibition [14]: 3.28% | inhibition [15]: -0.92% | inhibition [16]: 3.38% | inhibition [17]: 1.38% | inhibition [18]: -0.69% | inhibition [19]: 1.2% | inhibition [20]: 4.55%

OCc1ccc(-c2nc(-c3ccccn3)c(-c3ccc4c(c3)OCO4)[nH]2)cc1
inhibition [1]: 2.25% | inhibition [2]: 3.74% | inhibition [3]: 1.44% | inhibition [4]: 1.38% | inhibition [5]: 0.67% | inhibition [6]: 0.79% | inhibition [7]: 0.24% | inhibition [8]: 2.72% | inhibition [9]: 3.66% | inhibition [10]: 1.53% | inhibition [11]: 2.9% | inhibition [12]: 3.65% | inhibition [13]: 0.91% | inhibition [14]: 1.37% | inhibition [15]: 1.29% | inhibition [16]: 3.28% | inhibition [17]: 2.86% | inhibition [18]: 3.68% | inhibition [19]: 2.81% | inhibition [20]: 2.09%
